Results: PubChem BioAssay (NCI)
Several values for one entry are separate records, joined by “and”; a condition that tells them apart may be missing. Identical values can stand only once. The panel holds about 79,000 compounds, 15% with a hit somewhere; the sample as a whole holds those more often. More than one record can exist for a structure, and the calls need not agree. Activity calls are given as the source filed them. Rule as the data show it: active = growth inhibition above about 70%; inactive = the rest.

Legend:
[1] = NCI Yeast Anticancer Drug Screen. Data for the rad50 strain (AID 155);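 also: 0% = growth of vehicle-only cultures of the same strain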; conditions: S. cerevisiae rad50 strain growth inhibition, stronger effect = higher value
In short: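 Growth of the mutant yeast was measured after compound exposure and referenced to vehicle-treated cultures.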

[2] = NCI Yeast Anticancer Drug Screen. Data for the mec2-1 strain (AID 157); conditions: S. cerevisiae mec2-1 strain, stronger effect = higher value
In short: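 Each compound was tested on mec2-1 yeast, a strain altered in DNA damage repair or cell cycle control. Growth inhibition is reported relative to vehicle.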

[3] = NCI Yeast Anticancer Drug Screen. Data for the sgs1 mgt1 strain (AID 161);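 also: 0% = growth of cultures given vehicle only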; conditions: S. cerevisiae sgs1 mgt1 strain, stronger effect = higher value
In short: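 Read-out: growth inhibition vs vehicle controls. Cells: mutant yeast strain deficient in DNA damage repair.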

[4] = NCI Yeast Anticancer Drug Screen. Data for the cln2 rad14 strain (AID 165);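 also: 0% = growth equal to vehicle treated cultures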; conditions: S. cerevisiae cln2 rad14 strain, stronger effect = higher value
In short: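 Test compounds were added to cln2 rad14 yeast cultures; inhibition of growth was then determined by comparison with vehicle treatment.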

[5] = NCI Yeast Anticancer Drug Screen. Data for the bub3 strain (AID 167); conditions: S. cerevisiae bub3 mutant strain, stronger effect = higher value
In short: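 Whole-cell yeast assay. The mutant strain was incubated with compounds, and growth inhibition was determined by comparison with vehicle-treated cells.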

[6] = NCI Yeast Anticancer Drug Screen. Data for the mlh1 rad18 strain (AID 175); conditions: S. cerevisiae mlh1 rad18 strain growth inhibition, stronger effect = higher value
In short: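 Inhibition values reflect reduced growth of mutant yeast versus vehicle-treated controls following compound exposure; the mutations affect DNA damage repair.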

[7] = at 5.0 µM (retest, dose inferred, filed as 0.5)
[8] = at 50.0 µM (retest, dose inferred, filed as 5.0)

Row | Structure (SMILES) | growth inhibition [1, 7] | growth inhibition [1, 8] | growth inhibition ([1]; at 50.0 µM) | growth inhibition [2, 7] | growth inhibition [2, 8] | growth inhibition ([2]; at 50.0 µM) | growth inhibition [3, 7] | growth inhibition [3, 8] | growth inhibition ([3]; at 50.0 µM) | growth inhibition [4, 7] | growth inhibition [4, 8] | growth inhibition ([4]; at 50.0 µM) | growth inhibition [5, 7] | growth inhibition [5, 8] | growth inhibition ([5]; at 50.0 µM) | growth inhibition [6, 7] | growth inhibition [6, 8] | growth inhibition ([6]; at 50.0 µM)
1 | COc1nc(NC2OC(CO)C(O)C(O)C2O)c(Cl)c(=O)n1C (stereo unspecified) | 1% (inactive) | 5% (inactive) | 17.7% (inactive) | 3% (inactive) | 0% (inactive) | 74.5% (active) | 2% (inactive) | -2% (inactive) | 87.3% (active) | 1% (inactive) | 3% (inactive) | 69.3% (inactive) | -1% (inactive) | -2% (inactive) | 71.2% (active) | -1% (inactive) | -3% (inactive) | 88.9% (active)
2 | COc1ccc(/C=C2\CCCC(CN(C)C)C2=O)cc1 (stereo unspecified) | -1% (inactive) | 8% (inactive) | 65.4% (inactive) | -20% (inactive) | 13% (inactive) | 78.8% (active) | -31% (inactive) | -3% (inactive) | 86.2% (active) | -32% (inactive) | 9% (inactive) | 57.4% (inactive) | -48% (inactive) | 23% (inactive) | 81.8% (active) | -22% (inactive) | 5% (inactive) | 84.7% (active)
3 | C[C@H](CCC(=O)O)[C@H]1CC[C@H]2[C@@H]3[C@H](O)C[C@@H]4C[C@H](O)CC[C@]4(C)[C@H]3CC[C@]12C | 24% (inactive) | 94% (active) | 90% (active) | -14% (inactive) | 96% (active) | 91.3% (active) | 9% (inactive) | 96% (active) | 92.3% (active) | 19% (inactive) | 96% (active) | 90.2% (active) | -3% (inactive) | 98% (active) | 90.5% (active) | 6% (inactive) | 97% (active) | 90.2% (active)
4 | COC(=O)c1nnn(-c2ccc(S(N)(=O)=O)cc2)c1N | -9% (inactive) | -16% (inactive) | 36.6% (inactive) | -4% (inactive) | -10% (inactive) | 19.6% (inactive) | -9% (inactive) | -20% (inactive) | 53.5% (inactive) | 1% (inactive) | 1% (inactive) | 18.7% (inactive) | -22% (inactive) | -7% (inactive) | -4.45% (inactive) | -13% (inactive) | -23% (inactive) | 64.9% (inactive)
5 | O=C(c1ccco1)N(C(=S)N1CCN(c2ccccn2)CC1)C1CCCCC1 | 5% (inactive) | 46% (inactive) | 73.3% (active) | -7% (inactive) | 49% (inactive) | 86.7% (active) | 0% (inactive) | 76% (active) | 84.3% (active) | 30% (inactive) | 60% (inactive) | 71.8% (active) | 0% (inactive) | 40% (inactive) | 79% (active) | -14% (inactive) | 80% (active) | 79.3% (active)
6 | CN(C)c1ccc(/C=C/c2cc[n+](C)c3ccccc23)cc1 | -3% (inactive) and -12% (inactive) | 81% (active) and 53% (inactive) | 95.3% (active) and 71.3% (active) | 0% (inactive) and -25% (inactive) | 93% (active) and 83% (active) | 97.9% (active) and 86.2% (active) | 3% (inactive) and -10% (inactive) | 92% (active) and 88% (active) | 93.7% (active) and 83.4% (active) | -2% (inactive) and -5% (inactive) | 89% (active) and 57% (inactive) | 96.6% (active) and 66.7% (inactive) | -3% (inactive) and -17% (inactive) | 85% (active) and 83% (active) | 97.5% (active) and 82.8% (active) | -8% (inactive) and -21% (inactive) | 93% (active) and 80% (active) | 97.7% (active)
7 | CC(=O)OCC(=O)[C@H]1CC[C@H]2[C@@H]3CC=C4C[C@@H](O)CC[C@]4(C)[C@H]3CC[C@]12C | 54% (inactive) | 91% (active) | 89.8% (active) | 33% (inactive) | 91% (active) | -5.65% (inactive) | 60% (inactive) | 94% (active) | 48.5% (inactive) | 18% (inactive) | 95% (active) | 55.8% (inactive) | 23% (inactive) | 91% (active) | -17.4% (inactive) | 65% (inactive) | 95% (active) | 81.1% (active)
